Results reported in PubChem BioAssay (EPA / NIEHS).
Inconclusive results are not listed. The source made the active and inactive calls. Rule for the calls, unless noted: active = hit-call score of the fitted dose curve at least 0.9, where 1 is the maximum; inactive = score below 0.9.

How the values were obtained:
[1] = ACEA_ER_80hr: ACEA Biosciences xCELLigence Real-Time Cell Analysis on Estrogen Receptor Agonism for Proliferation (AID 2282667; active = hit-call score of the fitted dose curve at least 0.9, where 1 is the maximum); conditions: T47D proliferation, impedance (xCELLigence), 80 h
Method in brief: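 Impedance readout (RT-CES) of T47D proliferation at 80 h post-dose; gain of signal vs DMSO baseline. Compounds: 8 conc, 1:4 serial, top 100 uM final, ≤0.5% DMSO; biological duplicate.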

[2] = APR_HepG2_CellCycleArrest_24hr: Apredica 24-hour HepG2 Assay for Cell Cycle Arrest (AID 2282905); conditions: imaging, actives raise or lower the signal;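 note: cell cycle arrest scored as ratio of 2N to 4N nuclear DNA content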
Method in brief: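 Cell cycle arrest is scored from nuclear DNA content measured by high-content imaging of Hoechst 33342-stained HepG2 cells following 24-hour treatment at ten concentrations up to 200 uM, with DMSO as baseline.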

[3] = APR_HepG2_NuclearSize_24hr: Apredica 24-hour HepG2 Assay for Nuclear Size (AID 2282907); conditions: high-content imaging, actives raise or lower the signal
Method in brief: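 Compounds in DMSO (final 0.5%) were added to human HepG2 hepatoma cells at ten concentrations up to 200 uM for 24 hr. Fixed nuclei were stained with Hoechst 33342, and nuclear diameter was quantified from automated images.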

[4] = APR_HepG2_CellLoss_24hr: Apredica 24-hour HepG2 Assay for Cell Loss (AID 2282908); conditions: high-content imaging;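 for AC50: fit in both directions so a hit may be cell loss or gain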
Method in brief: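 Cell number is quantified by fluorescence imaging of Hoechst 33342-stained nuclei following dosing at 0.39–200 uM in 0.5% DMSO. Curves are fitted in both directions from the DMSO baseline.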

[5] = APR_HepG2_MicrotubuleCSK_24hr: Apredica 24-hour HepG2 Assay for Microtubule CSK Stabilty (AID 2282909); conditions: HepG2 microtubule cytoskeleton imaging, actives raise or lower the signal
Method in brief: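 Steps: dose HepG2 for 24 h (0.39–200 uM, 0.5% DMSO); fix 30 min in 3.7% formaldehyde at room temperature; permeabilize; stain alpha-tubulin 60 min; image microtubule cytoskeleton at 20x. Signal change fitted in both directions relative to DMSO.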

[6] = APR_HepG2_MitoticArrest_24hr: Apredica 24-hour HepG2 Assay for Mitotic Arrest (AID 2282910); conditions: high-content imaging, actives raise or lower the signal
Method in brief: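 Compounds are dosed onto HepG2 cells across ten concentrations up to 200 uM for 24 hr. Cells are then fixed in 3.7% formaldehyde, permeabilised, and labelled for phospho-histone H3 and nuclei; images are scored by cell cycle analysis and fitted bidirectionally relative to DMSO.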

[7] = APR_HepG2_MitoMembPot_24hr: Apredica 24-hour HepG2 Assay for Mitochondrial Membrane Potential (AID 2282911); conditions: imaging, actives raise or lower the signal
Method in brief: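 HepG2, 24 hr dosing, 10 concentrations 0.39–200 uM, 0.5% DMSO final. Live-cell MitoTracker Red CMXRos 250 nM 30 min, then 3.7% formaldehyde fix. HCS fluorescence imaging, 20x; bidirectional fit vs DMSO baseline.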

[8] = APR_HepG2_MitoMass_24hr: Apredica 24-hour HepG2 Assay for Mitochondrial Mass (AID 2282912); conditions: high-content imaging, actives raise or lower the signal
Method in brief: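 The liver line HepG2 was dosed in duplicate across a 0.39–200 uM series, with final DMSO held at 0.5% v/v, and harvested at 24 hr. High-content imaging measured mitochondrial dye staining.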

[9] = APR_HepG2_p53Act_24hr: Apredica 24-hour HepG2 Assay for p53 Activation (AID 2282913); conditions: high-content imaging, actives raise or lower the signal;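 note: p53 protein immunofluorescence averaged per cell in HepG2 with Hoechst nuclei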
Method in brief: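 Read-out: Cy5 immunofluorescence for p53 in fixed, permeabilized HepG2, imaged by HCS with Hoechst-defined nuclei. Dosing was 24 hr at 0.39–200 uM in 0.5% DMSO. Curves were fitted bidirectionally relative to DMSO.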

[10] = APR_HepG2_CellCycleArrest_72hr: Apredica 72-hour HepG2 Assay for Cell Cycle Arrest (AID 2282914); conditions: high-content imaging, actives raise or lower the signal
Method in brief: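 HepG2, 72 hr exposure, 10-point 0.39–200 uM, duplicate, 0.5% DMSO final. Fix 3.7% formaldehyde 30 min RT, Triton X-100 0.5%, Hoechst 33342 2 ug/mL. ArrayScan 20x, six fields/well; DNA content per nucleus; bidirectional fit vs DMSO.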

Measured: AC50

COc1cc(/C=C/C(=O)CC(=O)/C=C/c2ccc(O)c(OC)c2)ccc1O
active: [4] 38 µM | [6] 56.1 µM | [7] 48 µM | [9] 84.6 µM
inactive: all other assays above

CCOC(=O)C(C)(C)Oc1ccc(Cl)cc1
active: [4] 115 µM | [7] 121 µM
inactive: all other assays above

CCCCCCC(=O)OCC
inactive: all assays above

COC(=O)c1ccc(O)cc1
inactive: all assays above

c1cc(-c2ccncc2)ccn1
inactive: all assays above

NS(=O)(=O)c1cc2c(cc1Cl)NCNS2(=O)=O
inactive: all assays above

CCCCCCCCCCCCCCCC
inactive: all assays above

Cc1cccc([N+](=O)[O-])c1C
inactive: all assays above

Cc1nc(-c2ccc3c(c2)CCN(CCC2CCC(NC(=O)/C=C/c4ccc(F)cc4)CC2)CC3)no1 (stereo not given)
inactive: all assays above

Cc1nc(C)nc(N2C[C@@H](C)N(c3ccnc([C@@H](C)O)n3)[C@@H](C)C2)n1
inactive: all assays above

Cc1ccc2ncccc2c1
inactive: all assays above

CCOC(=O)CCC(=O)OCC
inactive: all assays above

CCCCc1ccc2c(n1)[C@@H](c1ccc(OC)cc1C[C@H](C)C(=O)O)[C@H](C(=O)O)[C@H]2c1ccc2c(c1)OCO2
inactive: all assays above

Cc1cccc(C)c1O
inactive: all assays above

Oc1ccc2ccccc2c1N=Nc1ccccc1
active: [1] 6.47 µM | [4] 34 µM | [6] 27.1 µM | [7] 0.0816 µM | [10] 0.813 µM
inactive: [2] | [3] | [5] | [8] | [9]

CC1(C)CC(N=C=O)CC(C)(CN=C=O)C1 (stereo not given)
active: [10] 92.5 µM
inactive: all other assays above

NCC1(Cc2noc(=O)[nH]2)CCCCC1
inactive: all assays above

COc1ccc2c(c1)c(CC(=O)O)c(C)n2C(=O)c1ccc(Cl)cc1
active: [2] 76.4 µM | [10] 100 µM
inactive: all other assays above

CC(CO)OC(C)CO (stereo not given) (tested in a mixture with another compound)
inactive: all assays above

NC(=O)Cn1c(=O)cc(CCN2CCN(c3nccc4sccc34)CC2)c2ccc(F)cc21
inactive: all assays above

CN[C@H]1CC[C@@H](c2ccc(Cl)c(Cl)c2)c2ccc(S(N)(=O)=O)cc21
active: [4] 15.1 µM
inactive: all other assays above

CC(=O)Oc1ccccc1C(=O)O
inactive: all assays above
